POLI inh: blocks human DNA polymerase iota activity | Q9UNA4 | Pol iota fluorescent replication assay, 10 min | Potency, µM (series often up to 115 µM), hits mostly inhibitors | actives 1% (n = 390,000)
Target sequence (Q9UNA4 whole entry, looked up): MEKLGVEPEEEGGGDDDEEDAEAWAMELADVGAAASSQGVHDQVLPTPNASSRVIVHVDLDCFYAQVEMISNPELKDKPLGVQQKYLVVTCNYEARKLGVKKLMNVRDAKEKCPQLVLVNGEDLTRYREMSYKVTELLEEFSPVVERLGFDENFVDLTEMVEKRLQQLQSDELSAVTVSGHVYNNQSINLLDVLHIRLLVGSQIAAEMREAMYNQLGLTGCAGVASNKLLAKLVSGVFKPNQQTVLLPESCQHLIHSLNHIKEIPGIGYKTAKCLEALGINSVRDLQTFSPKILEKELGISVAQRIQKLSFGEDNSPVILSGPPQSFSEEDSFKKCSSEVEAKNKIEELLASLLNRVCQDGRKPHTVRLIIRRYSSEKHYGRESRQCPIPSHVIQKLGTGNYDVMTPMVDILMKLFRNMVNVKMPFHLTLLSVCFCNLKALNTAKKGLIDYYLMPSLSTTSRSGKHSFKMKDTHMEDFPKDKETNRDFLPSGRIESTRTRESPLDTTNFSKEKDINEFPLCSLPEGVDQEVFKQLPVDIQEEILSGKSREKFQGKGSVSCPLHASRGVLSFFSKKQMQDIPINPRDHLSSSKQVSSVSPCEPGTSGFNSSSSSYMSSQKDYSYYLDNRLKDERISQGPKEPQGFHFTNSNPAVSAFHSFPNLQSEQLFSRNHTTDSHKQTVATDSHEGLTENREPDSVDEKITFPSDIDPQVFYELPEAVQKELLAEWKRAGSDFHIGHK
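Pol iota at 10 nM preincubated 15 min with compounds at room temperature; reaction started with fluorescent substrate, 50 nM final. Fluorescence read kinetically at 0 and 10 min; buffer-only wells as negative control.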
APEX1 inh: blocks human APE1 abasic DNA cleavage | P27695 | recombinant APE1, TAMRA/BHQ-2 abasic DNA cleavage fluorescence | Potency, µM (doses to about 65.8 µM), usual class: inhibitors | actives 0.35% (n = 350,000) | AID 2517; also: nearly all actives have a fitted effect of over 55% in size
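Enzyme (0.75 nM final) and test compound are incubated 15 min at room temperature before adding 50 nM quenched THF abasic-site duplex. Cleavage dequenches TAMRA, followed at 525/598 nm over three reads one minute apart.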
Pol kappa inh: DNA polymerase kappa (human) inhibition; Q9UBT6; purified Pol kappa, fluorescent DNA synthesis assay, 10 min; Potency, µM (titrated, usually from 107 µM), most hits filed as inhibitors; actives 0.53% (n = 400,000)
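10 nM Pol kappa was preincubated with compounds for 15 min at room temperature. Reaction started with 50 nM (final) substrate. Fluorescence read kinetically at 0 and 10 min.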
GLS inhibitor: inhibitors of human glutaminase (GLS); Potency, µM (doses to about 45.5 µM), hits mostly inhibitors; actives 0.21% (n = 410,000); O94925; GLS enzymatic activity, qHTS titration
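Read-out is an Amplex red fluorescence increase coupled through glutamate oxidase and HRP, measured before and after 30 min room-temperature incubation. hKGA is in 45 mM KH2PO4 (pH 8.2) with 0.02% Tween-20; glutamine added as 1mM solution.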
Pol beta inh: blocks human DNA polymerase beta activity; actives 1.3% (n = 340,000); P06746; AID 485314; Potency, µM (top dose mostly 114 µM), actives largely listed as inhibitors; Pol beta primer extension/strand displacement, fluorescence kinetic
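Values derive from four-parameter Hill fits of normalized kinetic data: reads at 0 and 10 min following addition of 50 nM substrate to 10 nM Pol beta preincubated 15 min with compound.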
Pol eta inh: DNA polymerase eta (human) inhibition; Potency, µM (highest dose often 114 µM), usual class: inhibitors; recombinant Pol eta, fluorescent DNA replication assay; AID 588591; actives 1.2% (n = 390,000)
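Pol eta (10 nM) was preincubated with compounds for 15 min at room temperature, after which fluorescent replication substrate (50 nM final) was added to start the reaction. Fluorescence was read kinetically at 0 and 10 min.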
Numbers stand for hits; [ ] = another dose, or the depositor's remark. A selection: hits, their analogues and other compounds. The true share with any hit is near 2.4%. Calls follow the shape of the dose curve; as a rule, active = well fitted curve in the direction sought with a large enough effect; inconclusive = small, poorly fitted or top-dose-only effect, or another doubt; inactive = no such curve, though single readings can be large; an effect the other way counts as inactive or inconclusive.

Results for CC(=O)Oc1ccc(C(=O)Nc2cccc(-c3nnc(-c4ccco4)o3)c2)cc1 ?
POLI inh: inactive; APEX1 inh: inconclusive; Pol kappa inh: inactive; GLS inhibitor: inactive; Pol beta inh: 20µM; Pol eta inh: inactive

Results for Cc1cc(C(=O)OCC(=O)Nc2sc3c(c2C#N)CCC(C)C3)c2ccccc2n1 (stereo unspecified) ?
POLI inh: 56.2µM; APEX1 inh: inactive; Pol kappa inh: inconclusive; GLS inhibitor: inactive; Pol beta inh: 17.8µM; Pol eta inh: 79.4µM

What do the screens show for `Cc1ccc(S(=O)(=O)N2[C@@H](c3ccc(C(C)(C)C)cc3)C(C(=O)O)=CC[C@H]2c2cccs2)cc1`?
POLI inh: inactive; APEX1 inh: inactive; Pol kappa inh: inactive; GLS inhibitor: inactive; Pol eta inh: inactive

Results for C[C@H](CO)N1C[C@H](C)[C@@H](CN(C)Cc2ccc(C(=O)O)cc2)Oc2c(NS(=O)(=O)c3ccccc3)cccc2C1=O ?
POLI inh: inactive; APEX1 inh: inactive; Pol kappa inh: inactive; GLS inhibitor: inactive; Pol eta inh: inactive

How did COc1ccccc1NC(=O)c1cnn(-c2ccccc2)c1-n1cccc1 do in these assays?
POLI inh: inactive; Pol kappa inh: inactive; GLS inhibitor: inactive; Pol beta inh: inactive; Pol eta inh: inactive

What do the screens show for `Cc1nnn(-c2nonc2N)c1C(=O)N/N=C/c1cccc2ccccc12`?
POLI inh: inactive; APEX1 inh: inconclusive; Pol kappa inh: inactive; GLS inhibitor: inactive; Pol beta inh: inactive; Pol eta inh: inactive

What do the screens show for `CC1CCc2c(sc(NC(=O)c3cccn3C)c2C(N)=O)C1` (stereo unspecified)?
POLI inh: inconclusive; APEX1 inh: inactive; Pol kappa inh: inactive; GLS inhibitor: inactive; Pol eta inh: 32µM

Results for c1ccc(C[C@H]2CNCCN2CCc2cccc3ccccc23)cc1 ?
POLI inh: inconclusive; APEX1 inh: inactive; Pol kappa inh: inactive; GLS inhibitor: inactive; Pol eta inh: inactive

Results for CN1/C(=C/C=C(C#N)C#N)C=Cc2ccccc21 ?
POLI inh: 79µM; APEX1 inh: inconclusive; Pol kappa inh: inactive; GLS inhibitor: inactive; Pol beta inh: inactive; Pol eta inh: inactive

What do the screens show for `Oc1c(Br)cc(Br)cc1CNc1ccccn1`?
POLI inh: inactive; APEX1 inh: inactive; Pol kappa inh: inactive; GLS inhibitor: inactive; Pol beta inh: inactive; Pol eta inh: inactive

How did CCOC(=O)Cc1nc2cc(Cl)ccc2o1 do in these assays?
POLI inh: inactive; APEX1 inh: inactive; Pol kappa inh: inactive; GLS inhibitor: inactive; Pol beta inh: inactive; Pol eta inh: inactive

What do the screens show for `O=C(Nc1ccon1)c1ccc2c(c1)OCO2`?
POLI inh: inactive; APEX1 inh: inactive; Pol kappa inh: inactive; GLS inhibitor: inactive; Pol beta inh: inactive; Pol eta inh: inactive

How did O=C(N/N=C/c1ccccc1[N+](=O)[O-])c1ccc2nc[nH]c2c1 do in these assays?
POLI inh: inactive; APEX1 inh: inactive; Pol kappa inh: inactive; GLS inhibitor: inactive; Pol beta inh: inactive; Pol eta inh: inactive

Results for COc1ccc(NCc2nnc(SCC(=O)c3ccc(OC)cc3)n2C)cc1 ?
POLI inh: inactive; APEX1 inh: inactive; Pol kappa inh: inactive; GLS inhibitor: inactive; Pol beta inh: inactive; Pol eta inh: inactive

What do the screens show for `CCCn1cc(S(=O)(=O)c2ccc(OC)cc2)c(=O)c2cc(F)c(N3CCCC(C)C3)cc21` (stereo unspecified)?
POLI inh: inactive; Pol kappa inh: inactive; GLS inhibitor: inactive; Pol beta inh: inactive; Pol eta inh: inactive

What do the screens show for `CSc1ccc(/C=N\Nc2nncn2N)cc1`?
POLI inh: 5.6µM; APEX1 inh: inactive; Pol kappa inh: inactive; GLS inhibitor: inactive; Pol beta inh: inactive; Pol eta inh: inactive

How did O=C(CSc1nc2ccccc2c2nc3ccccc3n12)NCc1ccco1 do in these assays?
POLI inh: inconclusive; APEX1 inh: inactive; Pol kappa inh: inconclusive; GLS inhibitor: inactive; Pol beta inh: 8.91µM; Pol eta inh: inconclusive

What do the screens show for `COc1cc(OC)c(NC(=O)c2cn(C)c(=O)c3cc(OC)c(OC)cc23)cc1Cl`?
POLI inh: inactive; Pol kappa inh: inactive; GLS inhibitor: inactive; Pol beta inh: inactive; Pol eta inh: 56.2µM

What do the screens show for `CCOC(=O)c1nn2c(C(F)(F)F)cc(-c3ccc(OC)cc3)nc2c1Br`?
POLI inh: inactive; APEX1 inh: inconclusive; Pol kappa inh: inactive; GLS inhibitor: inactive; Pol beta inh: inconclusive; Pol eta inh: 32µM

Results for O=C(O)c1ccccc1NS(=O)(=O)c1ccc(NN=Cc2ccc(F)cc2)c([N+](=O)[O-])c1 ?
POLI inh: inactive; APEX1 inh: inactive; Pol kappa inh: inactive; GLS inhibitor: inactive; Pol eta inh: 35µM

How did COc1ccc(Cc2nnc(NN)[nH]c2=O)cc1OC do in these assays?
POLI inh: inactive; APEX1 inh: inactive; Pol kappa inh: inactive; GLS inhibitor: 22µM; Pol beta inh: inactive; Pol eta inh: inactive

Results for COC(=O)CCC(=O)OC1(C)C(=O)C=C2C=C(C3CC3)N(CCCCO)C=C2C1=O (stereo unspecified) ?
POLI inh: 25µM; APEX1 inh: inactive[12.4 µM]; Pol kappa inh: inactive; GLS inhibitor: inactive; Pol beta inh: inactive; Pol eta inh: inactive

How did Cc1cc(N)c2ccccc2[n+]1CCCCCCCCCCCCCC[n+]1c(C)cc(N)c2ccccc21 do in these assays?
POLI inh: inactive; APEX1 inh: inactive; Pol beta inh: 10µM; Pol eta inh: inconclusive

Results for COc1ccc(OCC(=O)Nc2nccs2)cc1 ?
POLI inh: inactive; APEX1 inh: inactive; Pol kappa inh: inactive; GLS inhibitor: inactive; Pol beta inh: inactive; Pol eta inh: inactive

How did Cc1cccc(N2CCN(C(=O)C3CCCN(S(=O)(=O)c4ccc5c(c4)oc(=O)n5C)C3)CC2)c1C (stereo unspecified) do in these assays?
POLI inh: inactive; Pol kappa inh: inactive; GLS inhibitor: inactive; Pol beta inh: inactive; Pol eta inh: inactive

How did CCS(=O)(=O)Nc1cc(C(=O)O)ccc1C do in these assays?
POLI inh: inactive; APEX1 inh: inactive; Pol kappa inh: inactive; GLS inhibitor: inactive; Pol beta inh: inactive; Pol eta inh: inactive

Results for O=C(Nc1ccc(O)cc1C(=O)O)c1ccc2c(c1)C(=O)N(Cc1ccco1)C2=O ?
POLI inh: inconclusive; APEX1 inh: inconclusive; Pol kappa inh: inactive; GLS inhibitor: inactive; Pol beta inh: inconclusive; Pol eta inh: 40µM

How did C/C=C(\C)C(=O)NCCN1C2=NC[C@@H](Cc3ccccc3)N2C[C@H]1Cc1ccc(O)cc1 do in these assays?
POLI inh: 70.8µM; APEX1 inh: inactive; Pol kappa inh: inactive; GLS inhibitor: inactive; Pol beta inh: inactive; Pol eta inh: inactive

Results for CN(C)[C@@H]1C(=O)C(C(=O)NCN2CCCC2)=C(O)[C@@]2(O)C(=O)C3=C(O)c4c(O)cccc4[C@@](C)(O)C3CC12 (stereo partly specified) ?
APEX1 inh: 2.51µM; Pol beta inh: 0.501µM

Screens: PubChem, National Center for Advancing Translational Sciences (NCATS)
